# Source: paper PMC4336329 (PLoS ONE, 2015)
# Screen size: about 310,000 compounds; about 14,000 (4.5%) showed an effect of 50% or more. The effect is printed as a negative number. The full list was thinned out, with strong results kept by preference.
# Target: human ether-à-go-go-related gene (hERG) potassium channel (human, UniProt Q12809)
# Assay: primary screen, population patch clamp on CHO cells stably expressing hERG; higher = less effect of the substance
# 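Also: peak tail current of the secondary pulse compared with the same well before compound.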
# Sequence of human ether-à-go-go-related gene (hERG) potassium channel (Q12809 whole entry, looked up): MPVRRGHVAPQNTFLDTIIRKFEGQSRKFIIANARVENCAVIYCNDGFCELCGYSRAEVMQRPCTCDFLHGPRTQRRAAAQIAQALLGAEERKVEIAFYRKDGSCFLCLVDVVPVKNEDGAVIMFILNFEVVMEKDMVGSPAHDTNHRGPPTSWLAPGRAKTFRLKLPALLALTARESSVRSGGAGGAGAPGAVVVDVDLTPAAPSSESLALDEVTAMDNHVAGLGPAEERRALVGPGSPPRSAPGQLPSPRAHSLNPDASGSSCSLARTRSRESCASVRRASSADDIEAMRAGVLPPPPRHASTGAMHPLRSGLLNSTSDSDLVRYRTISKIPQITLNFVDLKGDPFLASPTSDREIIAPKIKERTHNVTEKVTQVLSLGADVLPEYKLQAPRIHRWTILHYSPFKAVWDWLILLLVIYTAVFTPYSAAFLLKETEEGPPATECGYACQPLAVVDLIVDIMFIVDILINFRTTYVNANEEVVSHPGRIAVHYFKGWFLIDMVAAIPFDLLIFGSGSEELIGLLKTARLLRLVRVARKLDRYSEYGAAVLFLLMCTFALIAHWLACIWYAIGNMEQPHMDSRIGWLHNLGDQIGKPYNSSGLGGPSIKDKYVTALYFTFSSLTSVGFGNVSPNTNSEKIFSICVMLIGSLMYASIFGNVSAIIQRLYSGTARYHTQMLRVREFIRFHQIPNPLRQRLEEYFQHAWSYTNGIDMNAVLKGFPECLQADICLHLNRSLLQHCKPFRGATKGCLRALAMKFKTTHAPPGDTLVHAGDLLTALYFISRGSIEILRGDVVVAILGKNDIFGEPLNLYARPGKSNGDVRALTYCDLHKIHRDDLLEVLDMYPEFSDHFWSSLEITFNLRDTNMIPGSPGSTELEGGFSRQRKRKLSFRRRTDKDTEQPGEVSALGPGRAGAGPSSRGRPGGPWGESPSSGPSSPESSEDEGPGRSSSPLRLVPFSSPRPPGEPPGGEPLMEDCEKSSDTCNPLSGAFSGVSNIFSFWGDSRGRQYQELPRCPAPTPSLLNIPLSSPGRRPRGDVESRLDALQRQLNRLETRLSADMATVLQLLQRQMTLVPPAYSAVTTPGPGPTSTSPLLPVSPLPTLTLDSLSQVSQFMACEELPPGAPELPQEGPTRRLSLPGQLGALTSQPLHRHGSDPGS
row,Structure (SMILES),"hERG current change (%, negative = inhibition) at 10uM [%]"
1,Cc1ccc(-c2nc(CS(=O)CC(=O)N3CCN(c4ncccn4)CC3)c(C)o2)cc1 (stereo not drawn),-54.1
2,COc1cccc(C(=O)NC2CCSC2=O)c1 (stereo not drawn),23.8
3,CCC1CCC(N2CCN(c3cccc(OC)c3)CC2)CC1 (stereo not drawn),-33.7
4,CC(=O)Nc1ccc(OS(=O)(=O)c2cc(Cl)ccc2C)cc1,-6.02
5,CN(Cc1ccc(F)cc1)C(=O)c1cccc(OCc2ccccc2)c1,-16.9
6,COc1ccc(CCNC(=O)c2ccc3c(c2)NC(=O)C(CSCc2cc(C)ccc2C)N3)cc1OC (stereo not drawn),12.2
7,CC1CN(C)C(C)CC1OC(=O)C(c1ccccc1)c1ccccc1 (stereo not drawn),-73.7
8,COC(=O)C1=C(c2ccc(F)cc2F)C[C@@H]2CC[C@H]1N2C(=O)NC1Cc2ccccc2C1,-16.9
9,COCCNC(=O)Cn1cc(S(=O)(=O)N2CCN(c3ccccc3F)CC2)c2ccccc2c1=O,-2.76
10,Cc1nn(-c2nnc(NC3CCCCC3)nn2)c(C)c1Br,10.8
11,CC(C)CNC(=O)C1CCN(c2ccc(S(=O)(=O)N3CCOCC3)cc2[N+](=O)[O-])CC1,-38.8
12,O=C(CN(C(=O)CCC(=O)Nc1ccccn1)c1ccc2c(c1)OCCO2)NCCc1ccccc1,2.29
13,Cc1ccsc1C(=O)N1CCCC(N(C)Cc2ccccc2)C1 (stereo not drawn),-13.9
14,COc1ccc(NC2c3ccccc3C(=O)N2c2ccccn2)cc1Cl (stereo not drawn),-5.24
15,COc1ccc2[nH]c(=O)c(CN(CCO)S(=O)(=O)c3ccc(C)cc3)cc2c1,-9.52
16,CN(C)C(=O)N1CCC(C(=O)N2CCCC(C(=O)c3cccc4ccccc34)C2)CC1 (stereo not drawn),-33.8
17,Cc1cc(NC(=O)C2CC=CCC2C(=O)O)no1 (stereo not drawn),-1.9
18,CN1CCc2c(n(CC(O)CN3CCN(CCO)CC3)c3ccccc23)C1=O.Cl (stereo not drawn),2.24
19,Cc1ccsc1C(=O)OCC(=O)NC1CCCC1,13
20,CCOC(=O)Cn1c(=O)n(Cc2ccco2)c(=O)c2ccc(C(=O)NCCc3ccccc3)cc21,-53.2
21,Cc1cc(OCC(=O)NCc2ccccn2)c2c(C)cc(=O)oc2c1,-7.15
22,CCOc1nc(Nc2ccccc2)nc(OCC)n1,-21.7
23,COc1ccc(N(CC(=O)N/N=C/c2ccccc2OC)S(=O)(=O)c2ccccc2)cc1,19.9

row,Structure (SMILES),"hERG current change (%, negative = inhibition) at 10uM [%]"
1,C=C[C@]1(C)C=C2CCC3[C@](C)(CCC[C@@]3(C)C(=O)O)C2CC1 (stereo partly drawn),13.3
2,Cc1ccc(S(=O)(=O)Nc2ccc(-n3cnnn3)cc2)cc1,-1.93
3,COc1ccc(Br)cc1CN1CCN(Cc2c[nH]c3ccccc23)CC1.O=C(O)C(=O)O,-29.2
4,O=C(Nc1ccc(Br)cc1)C1CCCC1,9.31
5,Cl.O=C1CC2(CCCC2)CC(=O)N1CCCCN1CCN(c2ncccn2)CC1,-35.9
6,Nc1scn[n+]1Cc1cccc2cccnc12.[Br-],-11.1
7,CCCN(CCC)CCNC(=O)c1cc2c(-c3ccc(Cl)cc3)nn(C)c2s1,-65.6
8,C=CCn1c(SC(C)C#N)nc2sc(CC)cc2c1=O (stereo not drawn),-41.2
9,Cc1cc2ccccc2n1CCNC(=O)C(C)(C)C,11.7
10,O=C1CC(c2ccccc2)CC(O)=C1C=NCCN1CCOCC1 (stereo not drawn),-0.797
11,OCCNc1nc(Cl)nc(NCc2ccco2)n1,8.89
12,CC(C)Cn1nc(C(=O)NCc2ccccc2CN2CCCC2)c2ccccc2c1=O,-38.3
13,O=C(Nc1ccccc1F)c1ccc2c(c1)CCN2S(=O)(=O)c1ccccc1,19.5
14,O=S(=O)(c1ccccc1)N1CCN=C1SCc1ccc(Cl)c(Cl)c1,-2.01
15,O=C(N/N=C/c1c[nH]c2ccc(Br)cc12)c1ccn(Cc2ccc(Cl)cc2Cl)n1,6.95
16,COc1ccc(S(=O)(=O)N2CCCC(C(=O)N3CCOCC3)C2)cc1Cl (stereo not drawn),-14
17,O=S(=O)(NCC(c1cccnc1)N1CCN(Cc2ccccc2)CC1)c1ccc(Cl)cc1 (stereo not drawn),-78.3
18,CCN(CC)Cc1c(O)ccc2occ(C(=O)c3ccc(OC)cc3)c12,-74.2
19,CN1C(=O)NC(c2ccccc2[N+](=O)[O-])C2=C1CCCC2=O (stereo not drawn),10.1
20,O=C(NCc1ccccc1)C(=O)Nc1cccc(C(=O)O)c1,4.16
21,CSc1ccc(CN2CCN(C(=O)CC(C)C)CC2)cc1,9.42
22,COc1cc(C(CCN2CCCCC2)c2c(OC)cc(OC)c3c(-c4ccccc4)cc(=O)oc23)cc(OC)c1OC (stereo not drawn),-67
23,O=C(c1cccc(Cl)c1)N1CCC(C(=O)N2CCN(Cc3ccccc3)CC2)CC1,-56.2

row,Structure (SMILES),"hERG current change (%, negative = inhibition) at 10uM [%]"
1,CCc1ccccc1NC(=O)c1ccccc1N1C(=O)C2C3C=CC(C3)C2C1=O (stereo not drawn),18.3
2,COC(=O)CSc1nnc2n(-c3ccc(OC)cc3)c(=O)c3c4c(sc3n12)CCCCC4,-10.6
3,O=C(CNC(=O)c1ccccc1)OCc1cccc(Br)c1,-17.8
4,CCC(=O)c1ccc(N2CCN(C(=O)COc3ccc(F)cc3)CC2)c(F)c1,-73.4
5,COc1ccc(NC(=O)CN2CCN(C(=O)c3ccco3)CC2)c(OC)c1,-37.4
6,CC[N+]12CCC(CC1)C(=C(c1ccccc1)c1ccccc1)C2.[Br-],-73.6
7,Cc1ccc(Cl)cc1S(=O)(=O)N1CCC(C(=O)NC2CCN(Cc3ccccc3)CC2)CC1,-71.5
8,Cc1csc(NC(=O)C(C)Oc2ccc(Cl)cc2C)n1 (stereo not drawn),-21
9,Cc1cc(C)c2sc(NC(=O)C3=COCCO3)nc2c1,-11.6
10,Cc1ccc(N2C(=O)Nc3ccc(Br)cc3C2(O)C(=O)NCCN(C)C)cc1C (stereo not drawn),21.4
11,NC(=O)NN=C1C2CCCC1C(c1ccccc1)NC2c1ccccc1 (stereo not drawn),-7.17
12,COc1cccc(NC(=O)Cc2nnc(SCC(=O)NC(C)c3ccccc3)n2C)c1 (stereo not drawn),15.1
13,O=C(CN1CCC(c2nc3ccccc3s2)CC1)NCc1ccccc1,-67.5
14,Cc1ccc(SCC(=O)OC(C)C(=O)NCc2ccccc2)cc1 (stereo not drawn),-1.8
15,O=C(Nc1nc2ccccc2[nH]1)c1ccc(Cl)c(S(=O)(=O)N2CCCC2)c1,-9.28
16,CC(C)SCC(=O)Nc1ncc2c(n1)-c1ccccc1CC2,7.72
17,Nc1ccc(Cl)c[n+]1Cc1cccc2cccnc12.[Br-],-46.1
18,Cc1ccc(C(=O)C2CCN(CC(=O)Nc3ccc4c(c3)OCCO4)CC2)cc1,-2.3
19,O=c1[nH]c(CN2CCN(C/C=C/c3ccccc3)CC2)nc2ccccc12,-65.2
20,O=c1[nH]c(=O)n(CCC2=CCCCC2)c(O)c1C=NCCN1CCNCC1,-11.7
21,CC1(C)CC(=O)C2=C(C1)N(CC1CCCO1)C(=O)C2(NC(=O)c1cccnc1)C(F)(F)F (stereo not drawn),9.64
22,Cc1ccc(C(C(=O)NC2CCCCC2)N(C(=O)c2csnn2)C2CC2)cc1 (stereo not drawn),-9.75
23,CCN(CC)S(=O)(=O)c1cccc(-c2nnc(SCc3nnc(-c4cccs4)o3)n2N)c1,-44.3

row,Structure (SMILES),"hERG current change (%, negative = inhibition) at 10uM [%]"
1,CS(=O)(=O)Nc1ccc(C2=NN(S(=O)(=O)c3ccccc3)C(c3cccs3)C2)cc1 (stereo not drawn),-70.3
2,CC1(C)CC2(CCO1)OC(=O)CC2C(=O)Nc1cccc2ccccc12 (stereo not drawn),12
3,Cc1cc(NC(=O)c2ccc3c(c2)OCCO3)ccc1NC(=O)c1ccco1,8.5
4,COc1ccc(OC)c(S(=O)(=O)N2CCN(CC(O)COc3ccccc3)CC2)c1 (stereo not drawn),-34.7
5,CCOC(=O)c1cccc(NC(=O)c2cc(C)nn2-c2ccccc2)c1,-50.5
6,COc1ccc(Nc2cc3n(c(=O)n2)CCc2cc(OC)c(OC)cc2-3)cc1,4.8
7,O=C(NCC1CCCN(C(=O)c2cc(Cl)ccc2F)C1)c1ccc(F)cc1 (stereo not drawn),-6.65
8,COC(=O)CCC(=O)N1CCCC(N2CCN(c3cccc(C(F)(F)F)c3)CC2)C1 (stereo not drawn),-35.8
9,O=C(CCS(=O)(=O)c1cccs1)N1CCCC1,3.18
10,CN(CCOc1ccccc1)C(=O)c1cc([N+](=O)[O-])cc([N+](=O)[O-])c1,-56.9
11,Cc1ccc(C2CC2C(=O)NNC(=S)Nc2cccc(Cl)c2)cc1 (stereo not drawn),-4.44
12,Fc1ccc(CN2CCSCC2)cc1Br,-11.1
13,CC(=O)c1ccc(S(=O)(=O)N2CCCC(N(C)CCc3ccccn3)C2)cc1 (stereo not drawn),-65.3
14,CC(C)CCN1CCN(Cc2cnc(-c3ccccc3)s2)CC1CCO (stereo not drawn),-56.6
15,O=C(c1cc(-c2ccc(Cl)s2)nc2ccccc12)N1CCCC1,4.92
16,Cc1cc([N+](=O)[O-])ccc1NC(=O)CSc1nncn1-c1ccccn1,-28.1
17,Cc1ccc(S(=O)(=O)N2CCCC(c3nnc4n3-c3ccccc3SC4)C2)cc1 (stereo not drawn),-92.8
18,CC1CCC2C(=O)N(c3ccc(NC4CCN(Cc5ccccc5)CC4)c([N+](=O)[O-])c3)C(=O)C2C1 (stereo not drawn),-41.2
19,CCSc1nnc(CNc2ccc(F)cc2)n1CC1CCCO1 (stereo not drawn),-15.1
20,Cc1ccccc1C(=O)c1cccn1CC(=O)N1CCCCC1,10.6
21,N#CC1=C(N)Oc2c(c(=O)oc3ccccc23)C1c1cccnc1 (stereo not drawn),5.62
